High-throughput results from PubChem.
Compounds with a hit are over-represented: about 9.2% of the library has one in this group of screens.
Rab9 prom act: qHTS Assay for Rab9 Promoter Activators. Huh7 Rab9 promoter-luciferase reporter, luminescence, 24 h. Potency, µM (titrated, usually from 9.22 µM), without a hit: top-dose activation, negative = inhibition, usual class: activators. 320,000 tested, 2.8% active. AID 485297, 2010; note: % of control where 0% means no effect; nearly all actives have a fitted effect of over 60% in size
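Huh7 cells stably carrying a Rab9 promoter-luciferase reporter, 1500 cells per well in OP-MEM I with 10% FBS, treated with compound 24 hours at 37C. Luciferase activity read by luminescence after 10 minutes with Amplite reagent.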
ELG1 repair inh: qHTS screen for small molecules that inhibit ELG1-dependent DNA repair in human embryonic kidney (HEK293T) cells expressing luciferase-tagged ELG1; 330,000 tested, 2.3% active; Potency, µM (series often up to 46.1 µM), for the others: at the highest dose activity change, negative = inhibition, most hits filed as inhibitors; HEK293T ELG1-luciferase reporter, luminescence, 16 h; DNA damage induced by 5-fluorouridine; note: % is set by controls: 0 for no effect and ±100 for the full control effect; nearly all actives have a fitted effect of over 55% in size
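5-Fluorouridine DNA damage + compound/DMSO, 2,000 cells/well, 16 h, 37 °C/5% CO2. ONE-Glo, 30 min RT, luminescence. Readout = decrease in reporter signal.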
ELG1 genotoxic: qHTS screen for small molecules that induce genotoxicity in human embryonic kidney (HEK293T) cells expressing luciferase-tagged ELG1 | HEK293T ELG1-luciferase reporter, luminescence, 16 h | Potency, µM (titrated, usually from 46 µM), for inactives: top-dose activity change, positive = activation, most hits filed as activators | 330,000 tested, 1.3% active; note: % of control where 0% means no effect; nearly all actives have a fitted effect of over 60% in size
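DMSO vehicle served as control against compound-treated ELG1-luciferase HEK293T cells; exposure lasted 16 hr at 37 °C and 5% CO2, followed by ONE-Glo luminescence detection after 30 min.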
NPC1 promoter act: qHTS Assay for NPC1 Promoter Activators; Huh7 NPC1 promoter luciferase reporter, 24 h; Potency, µM (top dose mostly 9.22 µM), for the others: top-dose activation, most hits filed as activators; 320,000 tested, 2.4% active; note: % of control where 0% means no effect; nearly all actives have a fitted effect of over 60% in size
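Cells: Huh7 expressing luciferase under the NPC1 promoter, 1500/well. Seeded 2 h, compound added, incubated 24 h at 37 °C. Luciferase reagent, 10 min ambient, then luminescence.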
SMN2 splice up: qHTS Assay for Enhancers of SMN2 Splice Variant Expression. HEK293 SMN2-luciferase splicing reporter, luminescence, 30-36 h. Potency, µM (top dose mostly 46.1 µM), for the others: at the top dose activity change, positive = activation, hits mostly activators. 210,000 tested, 2.8% active; note: % of control where 0% means no effect; nearly all actives have a fitted effect of over 55% in size
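HEK293 cells carry an SMN2 […]–luciferase reporter in which exon 7 inclusion puts luciferase in frame. Cells were plated 10-12 h before compound addition, then incubated 30-36 h at 37C. ONE-Glo luminescence was read; sodium butyrate at 4.5 mM final served as control.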
FLuc modulator: qHTS profiling assay for firefly luciferase inhibitor/activator using purifed enzyme and Km concentrations of substrates (counterscreen for miR-21 project); Luciferin 4-monooxygenase (Photinus pyralis), P08659; 360,000 tested, 6.9% active; AID 588342, 2011; purified FLuc, Km substrates, luminescence inhibition; Potency, µM (highest dose often 57.5 µM), inactives show at the highest dose activity change, negative = inhibition, usual class: inhibitors;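 note: plate controls were vehicle for no effect and reference inhibitor for full effect; nearly all actives have a fitted effect of over 55% in size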
Target sequence (P08659 whole entry, looked up): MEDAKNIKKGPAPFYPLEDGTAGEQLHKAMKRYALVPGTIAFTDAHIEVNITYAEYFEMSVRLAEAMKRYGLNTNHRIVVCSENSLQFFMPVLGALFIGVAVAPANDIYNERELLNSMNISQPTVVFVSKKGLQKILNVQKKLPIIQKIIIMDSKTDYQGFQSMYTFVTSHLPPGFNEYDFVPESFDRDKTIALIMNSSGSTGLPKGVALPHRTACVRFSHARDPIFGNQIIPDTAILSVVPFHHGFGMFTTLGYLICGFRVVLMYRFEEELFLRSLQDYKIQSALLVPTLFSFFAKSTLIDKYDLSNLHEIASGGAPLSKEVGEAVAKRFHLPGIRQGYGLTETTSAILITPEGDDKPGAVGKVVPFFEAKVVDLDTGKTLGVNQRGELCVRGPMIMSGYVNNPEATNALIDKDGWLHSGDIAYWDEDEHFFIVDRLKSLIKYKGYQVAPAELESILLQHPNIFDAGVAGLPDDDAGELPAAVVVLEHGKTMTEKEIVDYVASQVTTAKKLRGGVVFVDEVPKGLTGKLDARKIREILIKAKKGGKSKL
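Purified P. pyralis luciferase, 10 nM final, with Km-level 10 uM D-luciferin and 10 uM ATP in 50 mM Tris acetate pH 7.5, 10 mM Mg acetate, 0.01% Tween-20, 0.05% BSA; 6-point qHTS titration about 60 µM downward; luminescence read.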
An asterisk follows results filed as active; [ ] = another dose, or the depositor's remark. Calls come from the whole dose curve; as a rule, active = well fitted curve in the direction sought with a large enough effect; inconclusive = small, poorly fitted or top-dose-only effect, or another doubt; inactive = no such curve, though single readings can be large; an effect the other way counts as inactive or inconclusive. Potency is the fitted concentration of half-maximal effect.

What do the screens show for `CC(NC(=O)c1ccc(C(=O)c2ccccc2)cc1)c1ccc(S(N)(=O)=O)cc1` (centres undefined)?
Rab9 prom act: 0.5%; ELG1 repair inh: -6.5%; ELG1 genotoxic: 0.6%; NPC1 promoter act: -6.6%; FLuc modulator: -1.0%

Results for CCOC(=O)c1[nH]c2ccc(OC)cc2c1NC(=O)/C=C/c1ccc2c(c1)OCO2 ?
Rab9 prom act: 0.8%; ELG1 repair inh: 2.6%; ELG1 genotoxic: inconclusive; NPC1 promoter act: 10.0%; SMN2 splice up: inconclusive; FLuc modulator: -1.2%

What do the screens show for `CCn1c(C)nc2cc(-c3nc4n(n3)Cc3ccccc3-4)ccc21`?
Rab9 prom act: -43.5%; ELG1 repair inh: inconclusive; ELG1 genotoxic: -18.5%; NPC1 promoter act: -47.7%; SMN2 splice up: -64.7%; FLuc modulator: 0.0239µM*

Results for CCc1ccc(CNC(=O)c2nn(-c3ccc(OC)c(Cl)c3)c(=O)c3c2c2ccccc2n3C)cc1 ?
SMN2 splice up: -9.0%; FLuc modulator: 4.2%

Results for CCN(CC)S(=O)(=O)c1cccc(C(=O)N/N=C/c2c(C)nn(-c3ccccc3)c2Cl)c1 ?
Rab9 prom act: -1.3%; ELG1 repair inh: 16.4%; ELG1 genotoxic: 8.3%; NPC1 promoter act: 2.7%; SMN2 splice up: -20.1%; FLuc modulator: 2.9%

What do the screens show for `O=C(/C=C/c1ccccc1Cl)N1CCOCC1`?
Rab9 prom act: 3.7%; ELG1 repair inh: inconclusive; ELG1 genotoxic: 13.1%; NPC1 promoter act: 22.5%; FLuc modulator: inconclusive

Results for CCN(CC(=O)NCc1ccncc1)S(=O)(=O)c1ccc(OC)cc1 ?
Rab9 prom act: -1.1%; ELG1 repair inh: 3.9%; ELG1 genotoxic: 1.7%; NPC1 promoter act: 1.5%; FLuc modulator: 0.5%

How did COc1ccc(N(C)S(=O)(=O)c2cccc(C(=O)OC(C(=O)Nc3cc(C)cc(C)c3)c3ccccc3)c2)cc1 (centres undefined) do in these assays?
Rab9 prom act: -1.7%; ELG1 repair inh: -4.2%; ELG1 genotoxic: -1.8%; NPC1 promoter act: 12.4%; SMN2 splice up: 15.8µM*; FLuc modulator: 5.7%

How did C/C(=N\NC(=O)C1(C)CC1(Br)Br)c1cccc(NC(=O)c2ccc(C)o2)c1 (centres undefined) do in these assays?
Rab9 prom act: 1.8%; ELG1 repair inh: 7.3µM*; ELG1 genotoxic: -19.9%; NPC1 promoter act: -5.2%; FLuc modulator: -13.5%

What do the screens show for `CCOc1ccc(NC(=O)Cn2cnc3nc4c(cc3c2=O)CCCC4)cc1`?
FLuc modulator: 4.4%

What do the screens show for `COc1ccc(N2C(=O)C(CC(=O)Nc3ccccc3)N(CCC3=CCCCC3)C2=O)cc1` (centres undefined)?
SMN2 splice up: 0.2%; FLuc modulator: 1.0%

How did COc1cccc(CNC(=O)CN2C(=O)CCCc3ccccc32)c1OC do in these assays?
FLuc modulator: -4.6%

What do the screens show for `CC(=O)c1ccc2c(c1)Cc1cc(C(C)=O)ccc1-2`?
Rab9 prom act: 1.78µM*; ELG1 repair inh: inconclusive; ELG1 genotoxic: 18.4µM*; NPC1 promoter act: 2.51µM*; FLuc modulator: inconclusive

What do the screens show for `COc1ccc(Cn2c(C(=O)O)c(CNCCc3cccs3)c3ccc(C)cc32)cc1`?
FLuc modulator: 3.6%

What do the screens show for `COc1ccc(N(C)C(=O)Nc2ccc3nsnc3c2)cc1`?
Rab9 prom act: 2.9%; ELG1 repair inh: 10.3%; ELG1 genotoxic: -2.4%; NPC1 promoter act: -1.0%; SMN2 splice up: -22.1%; FLuc modulator: -24.8%

Results for CCC(=O)Oc1ccc(C(=O)Nc2cccc(C(=O)NC(C)(C)C)c2)cc1 ?
Rab9 prom act: 0.1%; ELG1 repair inh: -16.0%; ELG1 genotoxic: -1.0%; NPC1 promoter act: -1.2%; SMN2 splice up: 17.2%; FLuc modulator: 10.7µM*

Results for COc1ccc(O)c(/C=N/Nc2nc(Nc3ccccc3)nc(-n3nc(C)cc3C)n2)c1 ?
Rab9 prom act: -5.4%; ELG1 repair inh: 2.59µM*; ELG1 genotoxic: -10.0%; NPC1 promoter act: 10.1%; SMN2 splice up: -22.0%; FLuc modulator: 9.53µM*

How did COc1cc2c(cc1OC)CN(C(=O)Nc1ccccc1Cl)CC2 do in these assays?
Rab9 prom act: -2.1%; ELG1 repair inh: -5.9%; ELG1 genotoxic: -3.8%; NPC1 promoter act: -3.8%; FLuc modulator: inconclusive

Results for COc1cc(C)ccc1OCc1cc(C(=O)N2CCN(C3CCCCC3)CC2)no1 ?
Rab9 prom act: inconclusive; ELG1 repair inh: inconclusive; ELG1 genotoxic: inconclusive; NPC1 promoter act: inconclusive; FLuc modulator: 16.9µM*

How did O=C(NCCCN1CCOCC1)c1cc(-c2ccccc2)on1 do in these assays?
Rab9 prom act: 27.4%; ELG1 repair inh: inconclusive; ELG1 genotoxic: 18.4µM*; NPC1 promoter act: 14.4%; SMN2 splice up: -17.6%; FLuc modulator: -3.4%

How did CCOC(=O)C1=CC[C@H]2c3c(c4ccccc4n3C)C[C@H]1N2C do in these assays?
Rab9 prom act: -9.9%; ELG1 repair inh: inconclusive; ELG1 genotoxic: 0.0%; NPC1 promoter act: -3.6%; FLuc modulator: 6.6%

Results for COc1ccc2c(c1)c1c(c(=O)n(-c3ccc(OC)c(OC)c3)c(=O)n1Cc1ccccc1C)n2C ?
FLuc modulator: -0.2%

What do the screens show for `O=C(C1CCCCC1)N1CCN(c2ccnc3cc(Cl)ccc23)CC1`?
Rab9 prom act: -14.7%; ELG1 repair inh: 11.6µM*; ELG1 genotoxic: -8.9%; NPC1 promoter act: -6.3%; FLuc modulator: -2.4%

Results for Cc1csc(NC(=O)c2ccc(COc3ccccc3)o2)n1 ?
Rab9 prom act: inconclusive; ELG1 repair inh: inconclusive; ELG1 genotoxic: 1.5%; NPC1 promoter act: 1µM*; FLuc modulator: 16.9µM*

How did COc1ccc(NC(=O)c2cc3c(s2)-c2c(C)cccc2OC3)c(OC)c1 do in these assays?
SMN2 splice up: -5.7%; FLuc modulator: -9.7%

How did CCn1cc(Br)c(C(=O)Nc2cccc(Cl)c2)n1 do in these assays?
Rab9 prom act: 2µM*; ELG1 repair inh: inconclusive; ELG1 genotoxic: inconclusive; NPC1 promoter act: 3.98µM*; SMN2 splice up: 11.2µM*; FLuc modulator: inconclusive

What do the screens show for `Cn1c(C(=O)N2CCc3ccccc3C2)cc2oc3ccccc3c21`?
Rab9 prom act: inconclusive; ELG1 repair inh: inconclusive; ELG1 genotoxic: inconclusive; NPC1 promoter act: 27.0%; SMN2 splice up: 22.4µM*; FLuc modulator: 10.7µM*
